# HDAC3 inhib: inhibitors of human histone deacetylase 3; hit rate 0.15% among 320,000; recombinant HDAC3, fluorogenic peptide/trypsin coupled, fluorescence; inhibition, % at 8.3 µM; O15379; in the data active = inhibition above about 26%, passing the limit was not always enough; inconclusive = no clear call, values can overlap the other calls
# Yeast superoxide: caloric restriction mimetics inhibiting age-related superoxide in yeast; AID 2690; hit rate 0.18% among 330,000; superoxide response (% of plate mean), % at 10 µM; S. cerevisiae aged cells, superoxide DHE fluorescence; hits give low values;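 active = superoxide response under a set limit, about three screen SD below normal, cut at about 65% in these data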;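 also: yeast aged for seven days with compound at 30 °C before DHE staining; 100% = average MFI of all compound-treated wells on the plate with controls excluded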
# LANA-H2A inh: blocks KSHV LANA binding to histone H2A/H2B; cell-free LANA-H2A/H2B peptide, fluorescence polarization; inhibition, % (concentration not given with the values); hit rate 0.6% among 320,000; AID 2629; in the data active = inhibition mostly above about 10%, no sharp cut-off; inactive = mostly below about 6.7%
# HIF act: HIF pathway transcriptional activation; U2OS HRE-luciferase reporter, luminescence; normalized: DMSO 0%, desferrioxamine 100%; activation, % at 7.5 µM (by protocol); hit rate 0.32% among 300,000; AID 1910;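 active = mean activation of at least 10% of the iron chelator positive control signal, with at least half of replicates also reaching 10%; inconclusive = mean and replicate majority disagree about reaching 10%; inactive = mean and most replicates under 10%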
# Starred values were filed as active, the others as inactive; ? = inconclusive; . = not tested or not shown; + = active, no number. Only some compounds are listed: those with a hit (about 1.2% of all), similar ones and a draw of the others.
SMILES,HDAC3 inhib,Yeast superoxide,LANA-H2A inh,HIF act
CC(=O)Nc1ccc(S(=O)(=O)Nc2ccc(S(=O)(=O)Nc3nccs3)cc2)cc1,-9,93,3,23*
O=C(N/N=C/C(Br)=C\c1ccccc1)c1n[nH]c2c1CCC2,2,112,3,12*
COc1ccccc1-c1nnc(NC(=O)c2ccc(S(=O)(=O)N(C)C)cc2)o1,4,90,0,0
O=C(CN1N=C(c2ccc(Cl)cc2)CCC1=O)NCCN1CCc2ccccc2C1,-1,90,3,0
O=C(COC(=O)c1ccc2ncsc2c1)Nc1ccccc1Cl,3,40*,1,.
Cc1nc2cc(N3CCOCC3)c(NC(=O)C3CC3)cc2c(=O)n1Cc1ccccc1,-1,108,56*,0
COc1cccc(C(NC(C)=O)c2ccc3cccnc3c2O)c1 (stereo unspecified),0,104,-4,38*
Cc1ccc(C(=O)C(C)Oc2ccc3ccc(=O)oc3c2)cc1 (stereo unspecified),0,112,-5,0
Nc1nc2nc(-c3cccs3)cc(C(F)(F)F)n2n1,-60,105,0,24*
N/C(=N\OC(=O)c1cccc2ccccc12)c1ccccn1,-4,131,41*,0
CCN(CC)CC(O)CN1c2ccccc2Sc2ccccc21 (stereo unspecified),-6,105,5,-1
C(=N\Nc1nc2ccccc2[nH]1)/c1cccc2cccnc12,5,102,4,271*
CCCCCC1CC(=O)C=C(C)C1C(=O)OC (stereo unspecified),2,106,-2,0
COc1ccc(-c2cc(C(=O)N3CCOCC3)c3cc(C)ccc3n2)cc1,-82,108,18*,2
COC(=O)Cn1cnc2c(nnn2-c2cccc(OC)c2)c1=O,-7,138,0,-1
CS(=O)(=O)c1ccc(Cl)c(NC(=O)c2cc(S(=O)(=O)N3CCOCC3)ccc2N2CCCC2)c1,.,96,.,0
Cc1cc(C)cc(OCc2ccc(C(=O)NN)o2)c1,2,105,-4,0
COc1ccc(CCNC(=O)c2cc(C)oc2C)cc1,-6,95,14*,0
Cc1ccc(S(=O)(=O)N/N=C/c2cccc([N+](=O)[O-])c2)cc1,8,87,-4,0
O=C(NCc1ccco1)C(=O)NCC(c1ccco1)N1CCOCC1 (stereo unspecified),13,110,3,0
Oc1ccc(-c2cn3ccccc3n2)cc1O,9,99,2,45*
CCOc1ccc(CCn2c(-c3ccco3)nc3ccccc3c2=O)cc1OCC,4,97,11*,0
Cc1ccc(CNC(=O)C2CCC(=O)N2Cc2ccc(F)cc2)cc1 (stereo unspecified),-5,101,-3,0
C=CCNc1nc(C(=O)OCC(=O)Nc2ccccc2C(F)(F)F)cs1,-3,144,1,.
CC12CCC(=O)N1C(C(=O)NNC(=O)c1ccc(F)cc1)CS2 (stereo unspecified),8,92,3,0
SMILES,HDAC3 inhib,Yeast superoxide,LANA-H2A inh,HIF act
CCN1CCN(S(=O)(=O)c2ccc(C(C)(C)C)cc2)CC1,-4,93,13*,0
O=C(NCc1ccccn1)c1ccc(NS(=O)(=O)c2cccc(Cl)c2)cc1,-2,117,38*,-1
CC1(C)CC(=O)C(C(C#Cc2ccccc2)C2=C(O)CC(C)(C)CC2=O)=C(O)C1,-6,85,17*,.
CC(=O)Nc1ccc(S(=O)(=O)NCCC(=O)NCC2COc3ccccc3O2)cc1 (stereo unspecified),-1,94,11,0
O=C(CCn1cccn1)Nc1ccc2c(c1)OCO2,-4,104,15*,2
COc1ccc(-c2nc(C#N)c(N3CCN(C(=O)c4ccco4)CC3)o2)cc1OC,-11,82,0,11*
O=c1c2ccccc2nc(N/N=C/c2ccc(O)cc2)n1O,-3,91,-1,1
O=C(c1ccc(N2CCN(C(=O)c3ccc(F)c(F)c3)CC2)cc1)c1cccc(F)c1,-3,103,-13,0
CCOC(=O)N1CCN(C(=O)c2cc3c(=O)n4cccc(C)c4nc3s2)CC1,-21,111,-2,1
COc1cccc(CNC(=O)c2ccc(NC(=O)CC3SC(N4CCCC4)=NC3=O)cc2)c1 (stereo unspecified),5,99,39*,.
COCCN(C(=O)/C=C/c1ccccc1)c1nnc(-c2cccnc2)s1,-4,92,56*,0
CCOc1ccc(/C=N/NC(=O)c2[nH]ncc2Br)c(O)c1,7,140,-1,23*
S=C(NCc1ccccc1)Nc1ccncc1,3,88,5,0
O=C(O)C(NS(=O)(=O)c1ccc(F)cc1)c1ccccc1 (stereo unspecified),2,86,2,0
Cc1nnc2n(c1=O)N=C(c1ccc(Cl)cc1)CS2,59*,118,-4,0
COc1ccc(N2C(=O)CC(n3c(CCCCO)nc4ccccc43)C2=O)cc1 (stereo unspecified),-5,98,0,0
Cn1ncc([N+](=O)[O-])c1C(=O)Nc1ccccc1Cl,3,95,13*,0
O=C(N/N=C/c1ccc(OC(F)F)cc1)c1ccc(Br)cc1,1,109,-1,-1
CC(=O)NC(c1ccc(C)cc1)c1cc(Cl)c2cccnc2c1O (stereo unspecified),9,102,0,9.8*
C=CC[C@H](CC(=O)N(CCO)Cc1ccccc1)C(=O)N[C@H](COC(=O)[C@@H](CC=C)Cc1ccc(F)cc1)Cc1c[nH]c2ccccc12,41*,115,4,.
C[C@@H]1CN([C@H](C)CO)C(=O)c2cc(NC(=O)Nc3ccc(F)cc3)ccc2O[C@H]1CN(C)C(=O)Nc1ccc(C(F)(F)F)cc1,15,90,.,.
Cc1ccc(NNC(=O)C(O)(c2cccc(C(F)(F)F)c2)c2cccc(C(F)(F)F)c2)cc1,41*,110,5,0
CC(=O)c1sc(NC(=O)c2oc3ccc(F)cc3c2C)nc1C,-6,91,2,.
Cc1ccc2c(c1)C(=O)N1[C@H]3c4cc(Cl)ccc4OC[C@@H]3[C@H](c3ccccc3)[C@]1(C)C(=O)N2,6,94,1,.
Cc1cc(C)c(-c2c(O)c3cccc4c3n(c2=O)CCC4)c(C)c1,-6,102,1,0
SMILES,HDAC3 inhib,Yeast superoxide,LANA-H2A inh,HIF act
COc1ccccc1C(=O)O/N=C(\c1ccccc1)c1ccncc1,-2,103,1,0
CC1=CC(C)(C)N2C(=O)C3(C(C#N)=C(N)Oc4cc(C)oc(=O)c43)c3cc(C)cc1c32 (stereo unspecified),14,93,2,0
C=C(C)CSc1nc2ccccc2[nH]1,7,100,0,1
CC(=O)N(C(C)=O)N1C(=O)c2cccc3c(N4CCOCC4)ccc(c23)C1=O,7,106,55*,-1
O=C(c1ccc(-c2nnc(-c3ccccc3)o2)cc1)N1CCCCCC1,-3,141,-4,40*
S=C(N/N=C/c1ccc2c(c1)OCO2)NC1CC2CCC1C2 (stereo unspecified),3,97,7,3
O=C(O)Cc1ccc2ccc3ccccc3c2c1,2,112,-5,1
O=C(O)CSc1nc2ccccc2nc1Cc1ccccc1F,7,112,0,-1

# High-throughput results as filed in PubChem.
